tim23-1 inh: growth inhibitors of tim23-1 mutant yeast. S. cerevisiae tim23-1 growth, BacTiter-Glo luminescence, 24 h. inhibition, % at 20 µM. 330,000 tested, 1.3% active. AID 463212;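 active = growth inhibition of the mutant yeast at or above 50%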;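 also: temperature-sensitive mutant grown at 25 °C; plate controls were DMSO-treated mutant yeast for no effect and medium wells lacking yeast for full effect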
PfHsp90 yeast 2: reduces growth (ATP signal) of yeast expressing P. falciparum Hsp90 | S. cerevisiae expressing PfHsp90, BacTiter-Glo ATP, 48 h; yeast lacking PDR1 and PDR3 efflux regulators | inhibition, % at 9.4 µM | 310,000 tested, 0.32% active | AID 504621;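 active = every replicate shows inhibition above about 80%, whatever the replicate mean, limit read from the data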;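 also: 0% = DMSO neutral controls and 100% = 20 µM radicicol positive controls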
tim10-1 inh: inhibits growth of tim10-1 mutant yeast; 330,000 tested, 2.2% active; S. cerevisiae tim10-1 ts strain growth, BacTiter-Glo, 24 h; inhibition, % at 20 µM; AID 463190;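 active = inhibition of at least 40%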;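 also: mutant grown at 25 °C; 0% = DMSO wells with yeast and 100% = wells holding no yeast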
TIM10 inh: TIM10 yeast growth inhibition | AID 463195 | inhibition, % at 10 µM | S. cerevisiae TIM10 strain growth, BacTiter-Glo luminescence, 24 h | 330,000 tested, 1.4% active;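 active = inhibition of 40% or more at the single tested concentration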;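 also: wild-type TIM10 isogenic control strain grown at permissive 25 °C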
Rce1 inhib: blocks yeast Ras-converting enzyme | 290,000 tested, 0.27% active | yeast membranes, quenched prenylated peptide cleavage fluorescence | calls only | AID 2563;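 active = fall in fluorescence gain of 50% or more versus controls, with final raw signal at or below 3038400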;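 also: plate controls were neutral control wells for no effect and wells lacking membranes for full effect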
Target sequence (Q03530 whole entry, looked up): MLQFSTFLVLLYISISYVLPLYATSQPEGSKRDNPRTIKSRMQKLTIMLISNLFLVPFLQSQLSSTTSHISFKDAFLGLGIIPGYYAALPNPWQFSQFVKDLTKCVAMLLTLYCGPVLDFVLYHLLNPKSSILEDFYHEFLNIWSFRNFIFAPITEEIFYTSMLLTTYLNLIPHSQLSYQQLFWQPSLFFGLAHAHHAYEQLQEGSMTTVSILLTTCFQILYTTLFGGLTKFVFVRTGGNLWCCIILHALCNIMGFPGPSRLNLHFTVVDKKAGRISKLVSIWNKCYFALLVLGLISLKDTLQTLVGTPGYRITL
tim10-1 confirm: confirmation of tim10-1 mutant yeast growth inhibitors. shares compounds with tim10-1 inh. S. cerevisiae tim10-1 ts strain growth, BacTiter-Glo, 24 h. inhibition, % at 20 µM. 7,400 tested, 56% active;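 active = inhibition of yeast growth at or above a set limit in either of two repeat tests at 20 µM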;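 also: tim10-1 mutant grown at permissive 25 °C to find synthetic lethal compounds; 0% = DMSO yeast wells and 100% = medium wells without yeast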
TIM10 conf: confirmation of TIM10 yeast growth inhibitors; AID 463215; shares compounds with TIM10 inh; S. cerevisiae tim10 strain growth, BacTiter-Glo luminescence, 24 h; 4,600 tested, 63% active; inhibition, % at 10 µM;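 active = inhibition of yeast growth at or above a set limit in either of two replicates at 10 µM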;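 also: this counterscreen used the strain with wild-type TIM10; 0% = yeast with DMSO and 100% = medium wells lacking yeast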
tim23-1 conf: tim23-1 yeast growth inhibition, confirmed | shares compounds with tim23-1 inh | inhibition, % at 20 µM | S. cerevisiae tim23-1 growth, BacTiter-Glo luminescence, 24 h | 4,400 tested, 83% active;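 active = inhibition above about 39% in either of two replicate wells at 20 µM, limit read from the data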;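 also: temperature-sensitive tim23-1 mutant grown at 25 °C; 0% = DMSO wells with yeast and 100% = medium wells without yeast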
* = called active by the depositor; i = inactive; x = not tested or not shown. An excerpt weighted towards active compounds, which were near 3.7% of everything screened.

SMILES	tim23-1 inh	PfHsp90 yeast 2	tim10-1 inh	TIM10 inh	Rce1 inhib	tim10-1 confirm	TIM10 conf	tim23-1 conf
COc1cc2c(cc1NC(=O)Nc1ccccc1)oc1ccccc12	-7	26	-15	1	i	x	x	x
COc1ccc(CNC(=O)c2c(C)oc3c2C(=O)c2ccccc2C3=O)cc1	89*	-20	83*	57*	i	74*	68*	86*
COc1ccc2nc(Nc3sc4c(c3C(N)=O)CCCC4)sc2c1	31	21	30	23	x	x	x	x
COc1ccc(-c2cc3ccccc3oc2=O)cc1NC(=O)c1ccc([N+](=O)[O-])o1	70*	x	66*	62*	i	64*	72*	41*
O=c1/c(=C/c2cccc3ccccc23)sc2ncnn12	69*	x	46*	16	i	19	x	74*
C[C@@H]1CC=C[C@H]2[C@H]1C(=O)N(Cc1ccccc1)[C@H]2c1ccc(C(F)(F)F)cc1	-16	-9	32	-5	i	x	x	x
O=C(OCn1ncc(Cl)c(Cl)c1=O)c1cccc(C(F)(F)F)c1	74*	99*	72*	53*	i	72*	39*	72*
CCCCNC(=S)Nc1cccc(C(C)=O)c1	16	-3	13	-10	i	x	x	x
CCn1c2ccccc2c2cc(CNCCCN3CCOCC3)ccc21	-27	6	-233	-203	i	x	x	x
O=[N+]([O-])c1ccc(C=Nc2ccc(Cl)c([N+](=O)[O-])c2)s1	51*	106*	65*	85*	x	71*	88*	77*
CCC(CC)c1nnc(NC(=O)C2COc3ccccc3O2)s1 (configuration not stated)	50*	29	47*	37	i	46*	x	53*
O=C(Nc1nc2ccccc2s1)C1CC(=O)N(c2ccc(Br)cc2)C1 (configuration not stated)	73*	-31	49*	46*	i	37*	36*	74*
O=C(C1CCCO1)N1N=C(c2ccc(Br)cc2)CC1c1ccco1 (configuration not stated)	39	-27	37	27	i	x	x	x
O=C(c1cccs1)c1no[n+]([O-])c1C(=O)c1cccs1	81*	105*	72*	-6	i	87*	x	97*
O=C(COc1ccc(/C=N/NC(=O)C(=O)N2CCCCC2)cc1)Nc1ccccc1Cl	10	-2	14	14	i	x	x	x
O=C(c1ccc2c(c1)OCCO2)C1CCN(S(=O)(=O)c2ccccc2F)CC1	53*	-31	50*	42*	i	43*	30	48*
C#CCOCCOCCOCCNc1nc(N2CCN(C(=O)Cn3cc(CCO)nn3)CC2)nc(N2CCN(C(=O)[C@H](C)n3cc(CCCN=C(N)N)nn3)CC2)n1	x	2	x	x	x	x	x	x
O=C(COC(=O)C1(c2ccc(F)cc2)CCCC1)Nc1ncc(C(F)(F)F)cc1Cl	30	-7	37	4	i	x	x	x
CC12CCC(=O)N1C(C(=O)Nc1ccccc1N1CCOCC1)CS2 (configuration not stated)	-8	-17	-7	-9	i	x	x	x
O=C1C2C(c3ccccc3)CC=CC2[C@H](c2ccc(C(F)(F)F)cc2)N1Cc1ccccc1 (some centres not stated)	65*	-13	66*	75*	i	52*	44*	66*
N#C/C(=C\c1cccnc1)C(=O)Nc1cccc2ccccc12	77*	21	61*	60*	i	58*	73*	78*
Cc1noc(-c2ccc(Cl)cc2)c1C(=O)O/N=C(\N)c1ccc(C(C)(C)C)cc1	71*	-44	45*	76*	i	12	84*	58*
CC(C)n1nc(C(=O)Nc2nnc(C3CC3)s2)c2ccccc2c1=O	31	-2	15	15	i	x	x	x
O=C(NC(=S)Nc1cccc(Cl)c1Cl)C1CC1	51*	-7	43*	41*	i	16	24	32
O=C(NNS(=O)(=O)c1ccccc1[N+](=O)[O-])c1cccnc1	3	4	-10	-21	i	x	x	x
SMILES	tim23-1 inh	PfHsp90 yeast 2	tim10-1 inh	TIM10 inh	Rce1 inhib	tim10-1 confirm	TIM10 conf	tim23-1 conf
N#C/C(=C\c1ccc([N+](=O)[O-])cc1)c1ccccn1	65*	-85	46*	52*	i	60*	57*	58*
c1ccc(Cn2c(SCc3nc4ccccc4s3)nnc2-c2ccco2)cc1	36	-14	17	-6	i	x	x	x
CC1(N=Cc2cc(Cl)ccc2O)COP(=O)(Nc2ccccc2)OC1 (configuration not stated)	x	-47	x	x	x	x	x	x
c1ccc(-c2oc3ncnc(NCCCN4CCOCC4)c3c2-c2ccccc2)cc1	13	-1	22	-23	i	x	x	x
COC(=O)c1ccc(C)c(NC(=O)c2ccc(Cl)c([N+](=O)[O-])c2)c1	12	6	35	21	i	x	x	x
Cc1c(C(=O)OCC(=O)N(C)c2ccccc2)oc2ccccc12	56*	-2	49*	36	i	44*	x	60*
Cc1c(N(C(=O)c2ccccn2)C2(C(=O)NC3CCCC3)CCCCC2)c(=O)n(-c2ccccc2)n1C	12	17	-3	10	i	x	x	x
CC(=O)C1=NN(c2ccccc2)C(c2ccc3c(c2)OCO3)N1c1ccc(N2CCOCC2)cc1 (configuration not stated)	17	-2	11	20	i	x	x	x
Cc1cc(C(=O)N/N=C/c2cccs2)n[nH]1	-8	-2	-20	-18	i	x	x	x
Cn1c(CNC(=O)CNC(=O)c2cccc(F)c2)cc(=O)n(C)c1=O	-3	-1	-3	-3	i	x	x	x
COc1ccc(-c2cc(C(F)F)nc(-n3nc(C)cc3C)n2)cc1	58*	-25	42*	52*	i	36*	-10	45*
Oc1c(Br)cc(Br)cc1C=Nc1ccc2[nH]ncc2c1	86*	-57	46*	4	i	56*	x	79*
CC(C)(C)c1ccccc1NC(=S)NC1CCCC1	39	21	32	23	i	x	x	x
CCN1C(=O)/C(=C\C(=O)c2cccs2)c2cc(Br)ccc21	72*	103*	49*	74*	i	34*	65*	25
CCOC(=O)C1CCN(S(=O)(=O)c2ccccc2)CC1	10	-21	-2	8	i	x	x	x
CCOC(=O)C(NC(=O)c1ccc(OC)cc1)(N1CCCC1=O)C(F)(F)F (configuration not stated)	11	20	19	15	i	x	x	x
COc1ccc2c3n(nc2c1)CCN=C3c1cc(Cl)c(N)c(Cl)c1	55*	5	42*	29	x	18	x	51*
Cc1cc(C)c2c(n1)sc1c(N3CCCCC3)ncnc12	31	0	20	15	i	x	x	x
CC[n+]1c(/C=C2\C=C(C)CC(C)(C)C2)sc2ccccc21	51*	16	45*	37	i	39*	x	55*
COc1ccc(N(CC(O)CN2CCOCC2)S(=O)(=O)c2ccccc2)cc1 (configuration not stated)	2	14	0	0	i	x	x	x
